Data on 19 molecules can be found in PubChem BioAssay (EPA / NIEHS).

Usually AC50 stands for the concentration giving half of the maximal activity seen.

In assay [1] the target is human Vitamin D Receptor (VDR), VDR (gene 7421) (UniProt P11473). As to the kind of experiment: ATG_VDR_TRANS: Attagene TRANS-FACTORIAL HepG2 Assay for human Vitamin D Receptor (VDR) (AID 2283022; active = hit-call score of the fitted dose curve at least 0.9, where 1 is the maximum). The essentials:
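HepG2 cells were transiently transfected with multiple GAL4-UAS reporter units, so signal reflects exogenous chimeric receptor-Gal4 activity. After 24 h compound exposure, reporter mRNA was measured by RT-PCR, fluorescent labelling and capillary electrophoresis, fitted for gain of signal versus DMSO.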

Read-out in assay [2]: Monokine induced gamma interferon (MIG), CXCL9 (gene 4283)
Nature of the assay: BSK_3C_MIG: BioMAP Diversity Plus: 3C Assay for Monokine induced gamma interferon (MIG) Biomarker Activity (AID 2283021). The conditions noted are these: primary human endothelial cells (HUVEC); actives raise or lower the signal. The procedure, abridged: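 Primary human umbilical vein endothelial cells in the 3C system were exposed to chemical for 24 h, after which MIG was quantified by ELISA. Activity was fitted bidirectionally against DMSO as negative control and baseline.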

A short description of assay [3]: BSK_3C_SRB: Viability Assessment in the BioMAP Diversity Plus: 3C Assay (AID 2283023).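 Also: fitted both ways against DMSO so a hit may be signal rise or drop.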 The conditions noted are these: primary human endothelial cells (HUVEC). The essentials: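 Primary human umbilical vein endothelial cells in the 3C system were read 24 h after compound dosing. Total protein was stained with 0.1% sulforhodamine B after 10% TCA fixation and read at 560 nm, with bidirectional fitting against DMSO as baseline.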

Read-out in assay [4]: Matrix Metallopeptidase 1 (MMP1), MMP1 (gene 4312)
As to the kind of experiment: BSK_BE3C_MMP1: BioMAP Diversity Plus: BE3C Assay for Matrix Metallopeptidase 1 (MMP1) Biomarker Activity (AID 2283024). The conditions noted are these: primary human bronchial epithelial cells; actives raise or lower the signal. The essentials:
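Primary human bronchial epithelial cells were dosed with test chemicals, and MMP1 levels were measured by ELISA 24 h later. Data were fitted bidirectionally against DMSO as the negative control and activity baseline.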

Read-out in assay [5]: Pselectin, SELP (gene 6403)
Nature of the assay: BSK_4H_Pselectin: BioMAP Diversity Plus: 4H Assay for Pselectin Biomarker Activity (AID 2283026). The note with it: primary human endothelial cells (HUVEC); actives raise or lower the signal. The procedure, abridged:
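Primary human umbilical vein endothelial cells were exposed to test chemical for 24 h, then cell-surface P-selectin was quantified by ELISA. Activity was fitted bidirectionally against DMSO as negative control and baseline.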

Assay [6] can be described thus: BSK_4H_SRB: Viability Assessment in the BioMAP Diversity Plus: 4H Assay (AID 2283027).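 Also: cells exposed to compound for 24 h before staining.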 The conditions noted are these: primary human endothelial cells (HUVEC). The procedure, abridged:
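Human umbilical vein endothelial cells were dosed with chemical and, after 24 h, fixed with 10% TCA, stained with 0.1% sulforhodamine B, and read at 560 nm to give total protein as a cytotoxicity measure. Bidirectional fitting relative to DMSO control.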

Assay [7] in a line: BSK_BE3C_SRB: Viability Assessment in the BioMAP Diversity Plus: BE3C Assay (AID 2283028). The note with it: primary human bronchial epithelial cells. The essentials: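 Human primary bronchial epithelial cells were exposed to test chemicals for 24 h. Total protein in parallel cultures was then measured by staining with 0.1% sulforhodamine B after 10% TCA fixation, with absorbance read at 560 nm. Activity was fitted bidirectionally against DMSO.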

Read-out in assay [8]: Thrombomodulin, THBD (gene 7056)
As to the kind of experiment: BSK_3C_Thrombomodulin: BioMAP Diversity Plus: 3C Assay for Thrombomodulin Biomarker Activity (AID 2283029). The conditions noted are these: primary human endothelial cells (HUVEC); actives raise or lower the signal. The procedure, abridged: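 Primary human umbilical vein endothelial cells (3C system) were exposed to chemical for 24 h, then thrombomodulin levels were measured by ELISA. Activity was fitted bidirectionally against the DMSO negative control as baseline.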

Read-out in assay [9]: Urokinase-type plasminogen activator receptor (uPAR), PLAUR (gene 5329)
Nature of the assay: BSK_4H_uPAR: BioMAP Diversity Plus: 4H Assay for Urokinase-type plasminogen activator receptor (uPAR) Biomarker Activity (AID 2283030). The conditions noted are these: primary human endothelial cells (HUVEC); actives raise or lower the signal. The essentials:
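Primary human umbilical vein endothelial cells were exposed to chemical for 24 h before cell-surface uPAR was quantified by ELISA. Activity was fitted bidirectionally against the DMSO negative control baseline.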

Read-out in assay [10]: Vascular endothelial growth factor receptor 2 (Homo sapiens) (UniProt P35968)
Nature of the assay: BSK_4H_VEGFRII: BioMAP Diversity Plus: 4H Assay for Vascular endothelial growth factor receptor 2 (VEGFR2) Biomarker Activity (AID 2283031).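 As to AC50: cell-surface VEGFR2 protein level quantified by ELISA.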 The note with it: primary human endothelial cells (HUVEC); actives raise or lower the signal. The essentials: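 Primary human umbilical vein endothelial cells in the BioMAP 4H system were dosed with test chemical, and 24 h later VEGFRII was measured by ELISA. Activity was fitted bidirectionally against DMSO as negative control and baseline.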

Read-out in assay [11]: Human Leukocyte Antigen - DR isotype (HLADR), HLA-DRA (gene 3122)
As to the kind of experiment: BSK_BE3C_HLADR: BioMAP Diversity Plus: BE3C Assay for Human Leukocyte Antigen - DR isotype (HLADR) Biomarker Activity (AID 2283032). The note with it: primary human bronchial epithelial cells; actives raise or lower the signal. The essentials:
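Human primary bronchial epithelial cells in the BE3C system were exposed to chemicals for 24 h, after which HLA-DR levels were quantified by ELISA. Activity was fitted bidirectionally, gain or loss of signal, against DMSO as negative control and baseline.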

Read-out in assay [12]: Vascular cell adhesion molecule 1 (VCAM1), VCAM1 (gene 7412)
Nature of the assay: BSK_4H_VCAM1: BioMAP Diversity Plus: 4H Assay for Vascular cell adhesion molecule 1 (VCAM1) Biomarker Activity (AID 2283033).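 As to outcome: cell-surface VCAM-1 protein measured by ELISA.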 The conditions noted are these: primary human endothelial cells (HUVEC); actives raise or lower the signal. The procedure, abridged: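 Primary human umbilical vein endothelial cells were exposed to chemicals for 24 h, after which VCAM-1 was quantified by ELISA. Responses were fitted bidirectionally against DMSO as negative control and activity baseline.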

Read-out in assay [13]: Interferon-gamma inducible Protein 10 (IP10), CXCL10 (gene 3627)
As to the kind of experiment: BSK_BE3C_IP10: BioMAP Diversity Plus: BE3C Assay for Interferon-gamma inducible Protein 10 (IP10) Biomarker Activity (AID 2283034). The note with it: primary human bronchial epithelial cells; actives raise or lower the signal. The essentials: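 Human primary bronchial epithelial cells were exposed to chemicals for 24 hours, after which IP-10 levels were measured by ELISA. Data were fitted bidirectionally against DMSO, which served as the negative control and activity baseline.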

Read-out in assay [14]: Plasminogen activator inhibitor-1 (PAI1), SERPINE1 (gene 5054)
Nature of the assay: BSK_BE3C_PAI1: BioMAP Diversity Plus: BE3C Assay for Plasminogen activator inhibitor-1 (PAI1) Biomarker Activity (AID 2283037). The note with it: primary human bronchial epithelial cells; actives raise or lower the signal. The essentials:
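Human primary bronchial epithelial cells were exposed to chemical for 24 h, then PAI-1 was quantified by ELISA. Activity was fitted bidirectionally relative to the DMSO negative control baseline.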

Read-out in assay [15]: urokinase plasminogen activator (uPA), PLAU (gene 5328)
As to the kind of experiment: BSK_BE3C_uPA: BioMAP Diversity Plus: BE3C Assay for urokinase plasminogen activator (uPA) Biomarker Activity (AID 2283038).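 Also: uPA protein level quantified by ELISA in cell cultures; uPA read one day after compound addition.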 The conditions noted are these: primary human bronchial epithelial cells; actives raise or lower the signal. The procedure, abridged:
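Human primary bronchial epithelial cells were exposed to chemical for 24 h, then uPA levels were measured by ELISA. Responses were fitted bidirectionally against DMSO as negative control and baseline. Parallel SRB staining of total protein gauged overt cytotoxicity.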

Read-out in assay [16]: Urokinase-type plasminogen activator receptor (uPAR), PLAUR (gene 5329)
As to the kind of experiment: BSK_BE3C_uPAR: BioMAP Diversity Plus: BE3C Assay for Urokinase-type plasminogen activator receptor (uPAR) Biomarker Activity (AID 2283039).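 Also: cells exposed to compound for one day before measurement.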 The note with it: primary human bronchial epithelial cells; actives raise or lower the signal. The procedure, abridged: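 Primary human bronchial epithelial cells were dosed with chemical and harvested 24 h later; uPAR was quantified by ELISA. Activity was fitted bidirectionally against DMSO as negative control and baseline.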

Read-out in assay [17]: Interleukin-6 (IL6), IL6 (gene 3569)
As to the kind of experiment: BSK_CASM3C_IL6: BioMAP Diversity Plus: CASM3C Assay for Interleukin-6 (IL6) Biomarker Activity for (AID 2283040). The note with it: primary human coronary artery smooth muscle cells; actives raise or lower the signal.

Read-out in assay [18]: Tissue plasminogen activator (tPA), PLAT (gene 5327)
Nature of the assay: BSK_BE3C_tPA: BioMAP Diversity Plus: BE3C Assay for Tissue plasminogen activator (tPA) Biomarker Activity (AID 2283041).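 Also: tPA level quantified by ELISA one day after compound addition.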 The conditions noted are these: primary human bronchial epithelial cells; actives raise or lower the signal. The essentials: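 Human primary bronchial epithelial cells were dosed with chemical and tPA biomarker levels measured by ELISA 24 hours later. Activity was fitted bidirectionally against DMSO as negative control and baseline.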

A short description of assay [19]: BSK_3C_Vis: BioMAP Diversity Plus: 3C Assay for Morphology Visualization (AID 2283025).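 Also: fitted both ways so gain or loss versus DMSO counts.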 The note with it: primary human endothelial cells (HUVEC). The procedure, abridged:
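Human umbilical vein endothelial cells in the 3C system were imaged by light microscopy 24 h after chemical dosing to record cell morphology. Activity was fitted bidirectionally against DMSO as negative control and baseline; the endpoint serves as a background control.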

Values joined by “and” are separate entries in the source; they are usually repeats but may differ in a detail not shown here. Equal entries are not always repeated. Records with an inconclusive call do not appear. Some compounds were tested as several samples or in several runs, with calls that do not always agree. Active and inactive are the calls of the source. The calls were made as follows, unless noted: active = hit-call score of the fitted dose curve at least 0.9, where 1 is the maximum; inactive = score below 0.9.

Chain of human Vitamin D Receptor (VDR), VDR (gene 7421) (P11473 whole entry, looked up, the tested form may be a part): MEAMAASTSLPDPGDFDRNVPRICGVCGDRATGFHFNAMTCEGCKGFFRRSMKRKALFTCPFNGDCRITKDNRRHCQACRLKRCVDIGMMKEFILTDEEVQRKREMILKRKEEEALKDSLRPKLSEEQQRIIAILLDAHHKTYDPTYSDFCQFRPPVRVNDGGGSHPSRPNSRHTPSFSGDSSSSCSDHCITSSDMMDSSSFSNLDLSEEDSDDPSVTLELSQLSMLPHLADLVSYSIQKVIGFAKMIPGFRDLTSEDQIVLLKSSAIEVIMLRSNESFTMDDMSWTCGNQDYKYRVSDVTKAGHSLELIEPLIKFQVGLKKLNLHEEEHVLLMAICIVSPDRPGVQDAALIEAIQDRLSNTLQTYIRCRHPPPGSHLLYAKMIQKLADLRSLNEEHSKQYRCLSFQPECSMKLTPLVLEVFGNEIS

Take `CCCCN(CCCC)CCCCCCN(CCCC)CCCC`: the call in assay [1] was inactive.
Consider `C=C(C)C(=O)OCCC(F)(F)C(F)(F)C(F)(F)C(F)(F)C(F)(F)C(F)(F)C(F)(F)C(F)(F)F`, for which the outcome in assay [2], in assay [3], in assay [4], in assay [5], in [6] and in [7] was inactive. Besides, the outcome in assay [8], in assay [9], in assay [10], in assay [11], in [12] and in [13] was inactive. In addition, the outcome in assay [14], in assay [15], in assay [16], in assay [17] and in [18] was inactive.
In the case of `CCCCCCCCCCOC(=O)c1ccccc1C(=O)OCCCCCCCC`, the call in [1] was inactive.
On to `CC(=O)CCC=C(C)CCC=C(C)C`, for which the result in [2], in [3], in [4], in [19], in [5] and in assay [6] was inactive. Besides, the result in [7], in [8], in assay [9], in assay [10], in assay [11] and in assay [13] was inactive. For the same molecule, the outcome in assay [14], in [15], in assay [16], in [17] and in assay [18] was inactive. Further, the AC50 in assay [12] is 28.9 µM (active).
As for `c1ccc(Cc2ccccc2)cc1`, in [1], the outcome was inactive.
On the same count and under the same terms, to `CCCC1CCOC(C)S1` (stereo not drawn) belongs “inactive”; to `C=C/C(C)=C/C/C=C(\C)CCC=C(C)C`, “inactive”.
Still for that read-out and setting: to `CN1CCc2cccc3c2[C@H]1Cc1ccc(O)c(O)c1-3` belongs “inactive”.
`CC(=O)c1ccc(C)cc1`: the outcome in [2], in assay [3], in assay [4], in [5], in [6] and in assay [7] was inactive. In addition, the outcome in assay [8], in assay [9], in [10], in [11], in [12] and in [13] was inactive. Also, the result in assay [14], in assay [15], in assay [16], in assay [17] and in assay [18] was inactive. The half-maximal activity concentration (AC50) in assay [10] is 1.45 µM (active).
As to `C=CC(O)CCCCC` (stereo not drawn), the molecule was classed as inactive in assay [1].
In the case of `CC(=O)C1C(=O)C=C(C)OC1=O` (stereo not drawn), in assay [1], the result was inactive.
For `COc1ccccc1NC(=O)CC(C)=O`, the outcome in assay [2], in [3], in [4], in assay [19], in assay [5] and in assay [6] was inactive. Besides, the outcome in assay [7], in assay [8], in assay [9], in assay [10], in assay [11] and in [12] was inactive. The result in assay [13], in assay [14], in [15], in [16], in assay [17] and in assay [18] was inactive.
For the molecule `O=C(O)c1cccc(Cl)n1`, the result in assay [1] was inactive.
Still for that read-out and setting: in the case of `CC1=CC(O)CC(C)(C)C1` (stereo not drawn) it was “inactive”; in that of `CCCC[N+](C)(CCCC)CCCC`, “inactive”; in that of `CN(C)C`, “inactive”.
`CCO[Si](CC)(OCC)OCC`: the molecule was classed as inactive in assay [1].
The same measure, in the same setting: in the case of `CC(=O)CC(=O)N(C)C` it was “inactive”.
On to `O=C(O)C(F)(F)C(F)(F)C(F)(F)C(F)(F)C(F)(F)C(F)(F)C(F)(F)C(F)F`, for which the outcome in assay [2], in [3], in assay [5], in assay [6], in assay [7] and in [8] was inactive. The outcome in assay [9], in assay [10], in [12], in [14], in assay [15] and in assay [16] was inactive. Further, the outcome in [17] and in [18] was inactive. The AC50 in assay [4] was 11.5 µM (active) and 35.9 µM (active); in assay [5] it was 19.5 µM (active); in [11], 12.5 µM (active) and 3.23 µM (active); in assay [13], 30 µM (active) and 38.3 µM (active).
